Measurements reported in PubChem BioAssay AID1159580 (chemical genetic matrix, 2015).
Among all 5,500 compounds or so, about 2,000 (36%) were called active. Another 18% or so got no clear call; they are omitted. No stated cut-off is given here; in the data, active means normalized growth mostly below about 0.91 (no sharp cut-off); inconclusive means no clear call, values can overlap the other calls; inactive means mostly above about 0.92. Some of the results follow.

Experiment: chemical genetic growth profiling, strain panel (AID 1159580);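 further: tested at 20 µM; growth read once vehicle control cultures reached saturation at 30 °C; 1 = growth at the plate median or of vehicle wells; lower values mean less growth of the strain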
Conditions: S. cerevisiae deletion strains, growth OD

Measured: normalized growth

CC(=O)O[C@@H]1CC2C(C)(C)C(=O)C3OC3[C@]2(C)C2CC[C@@]3(C)[C@H](c4ccoc4)OC(=O)C4OC43[C@@]21C (some centres not stated)
inactive: locus YAL021C, strain ccr4, hits give low values 0.988 | locus YAL026C, strain drs2, hits give low values 0.984 | locus YAL030W, strain snc1, hits give low values 0.993 | locus YBL061C, strain skt5, hits give low values 0.97 | locus YBR009C, strain hhf1, hits give low values 0.981 | locus YBR021W, strain FUR4, hits give low values 0.964 | locus YBR023C, strain chs3, hits give low values 0.982 | locus YBR171W, strain sec66, hits give low values 0.966 | locus YBR229C, strain ROT2, hits give low values 0.994 | locus YBR231C, strain swc5, hits give low values 0.975 | locus YBR279W, strain paf1, hits give low values 0.988 | locus YCL011C, strain gbp2, hits give low values 0.993 | locus YCL016C, strain dcc1, hits give low values 0.991 | locus YCL029C, strain bik1, hits give low values 1 | locus YCL061C, strain MRC1, hits give low values 0.988 | locus YCL069W, strain vba3, hits give low values 0.982 | locus YCR088W, strain abp1, hits give low values 0.987 | locus YDL005C, strain med2, hits give low values 0.971 | locus YDL035C, strain GPR1, hits give low values 1.01 | locus YDL040C, strain nat1, hits give low values 0.972 | locus YDL074C, strain BRE1, hits give low values 0.994 | locus YDL101C, strain DUN1, hits give low values 1.01 | locus YDL185W, strain tfp1, hits give low values 0.999 | locus YDL192W, strain arf1, hits give low values 1.01 | locus YDR001C, strain nth1, hits give low values 0.986 | locus YDR069C, strain doa4, hits give low values 0.993 | locus YDR101C, strain arx1, hits give low values 1.01 | locus YDR137W, strain rgp1, hits give low values 1 | locus YDR150W, strain NUM1, hits give low values 1.01 | locus YDR159W, strain sac3, hits give low values 0.941 | locus YDR162C, strain NBP2, hits give low values 1.02 | locus YDR195W, strain ref2 0.978 | locus YDR297W, strain sur2, hits give low values 0.983 | locus YDR318W, strain mcm21, hits give low values 0.997 | locus YDR334W, strain swr1, hits give low values 0.972 | locus YDR335W, strain msn5, hits give low values 0.987 | locus YDR388W, hits give low values 1 | locus YDR392W, strain spt3, hits give low values 0.966 | locus YDR502C, strain sam2, hits give low values 0.992 | locus YEL003W, strain gim4, hits give low values 0.979 | locus YEL037C, strain rad23, hits give low values 0.974 | locus YEL061C, strain CIN8 (second series), hits give low values 0.983 | locus YER015W, strain faa2, hits give low values 0.992 | locus YER016W, strain bim1, hits give low values 0.987 | locus YER110C, hits give low values 1 | locus YER111C, strain swi4, hits give low values 0.976 | locus YER155C, strain BEM2 (second series), hits give low values 0.986 | locus YER155C, strain BEM2, hits give low values 0.996 | locus YER167W, strain BCK2, hits give low values 1.01 | locus YFR010W, strain ubp6, hits give low values 0.964 | locus YGL078C, strain dbp3, hits give low values 0.997 | locus YGL086W, strain mad1, hits give low values 1.03 | locus YGL167C, strain pmr1, hits give low values 0.971 | locus YGL173C, strain kem1, hits give low values 0.986 | locus YGL227W, strain vid30, hits give low values 0.988 | locus YGL240W, strain doc1, hits give low values 0.96 | locus YGL248W, strain PDE1, hits give low values 1.01 | locus YGL253W, strain hxk2, hits give low values 0.94 | locus YGR135W, strain pre9, hits give low values 0.975 | locus YGR252W, strain gcn5, hits give low values 0.928 | locus YHR013C, strain ard1, hits give low values 0.969 | locus YHR027C, strain rpn1, hits give low values 0.978 | locus YHR030C, strain SLT2, hits give low values 0.988 | locus YHR079C, strain IRE1 (second series), hits give low values 1 | locus YHR079C, strain IRE1, hits give low values 1 | locus YHR094C, strain hxt1, hits give low values 1 | locus YHR129C, strain ARP1, hits give low values 1.01 | locus YHR142W, strain chs7, hits give low values 0.965 | locus YHR200W, strain rpn10, hits give low values 1 | locus YIL066C, strain RNR3, hits give low values 1.01 | locus YIL073C, strain SPO22, hits give low values 1.04 | locus YIL125W, strain kgd1, hits give low values 0.996 | locus YIR030C, strain dcg1, hits give low values 0.998 | locus YJL092W, strain hpr5, hits give low values 0.981 | locus YJL095W, strain BCK1 (second series), hits give low values 0.99 | locus YJL095W, strain BCK1, hits give low values 1 | locus YJL115W, strain asf1, hits give low values 0.982 | locus YJL129C, strain trk1, hits give low values 0.965 | locus YJL134W, strain LCB3, hits give low values 1.01 | locus YJL154C, strain vps35, hits give low values 0.98 | locus YJL164C, strain tpk1, hits give low values 1.03 | locus YJL166W, strain qcr8, hits give low values 0.987 | locus YJL168C, strain set2, hits give low values 0.996 | locus YJL187C, strain SWE1 (second series), hits give low values 1 | locus YJL187C, strain SWE1, hits give low values 0.993 | locus YJR066W, strain TOR1, hits give low values 0.942 | locus YKL009W, strain mrt4, hits give low values 1.08 | locus YKL068W, hits give low values 1.01 | locus YKL160W, strain elf1, hits give low values 1 | locus YKL190W, strain CNB1, hits give low values 1.01 | locus YKR001C, strain vps1, hits give low values 0.989 | locus YKR026C, strain gcn3, hits give low values 0.977 | locus YKR091W, strain srl3, hits give low values 0.982 | locus YLL001W, strain dnm1, hits give low values 0.991 | locus YLL026W, hits give low values 0.988 | locus YLL041C, strain sdh2, hits give low values 0.981 | locus YLR027C, strain aat2, hits give low values 0.962 | locus YLR039C, strain RIC1, hits give low values 1.06 | locus YLR058C, strain SHM2, hits give low values 1.01 | locus YLR102C, strain apc9, hits give low values 1 | locus YLR113W, strain HOG1, hits give low values 0.999 | locus YLR221C, strain rsa3, hits give low values 0.964 | locus YLR258W, strain gsy2, hits give low values 0.99 | locus YLR262C, strain YPT6 (second series), hits give low values 0.994 | locus YLR268W, strain sec22, hits give low values 1.01 | locus YLR320W, strain mms22, hits give low values 0.966 | locus YLR342W, strain FKS1, hits give low values 0.985 | locus YLR357W, strain rsc2, hits give low values 0.953 | locus YLR370C, strain arc18, hits give low values 0.971 | locus YLR371W, strain rom2, hits give low values 0.997 | locus YLR384C, strain iki3, hits give low values 0.993 | locus YLR418C, strain cdc73, hits give low values 0.979 | locus YML016C, strain PPZ1, hits give low values 1.01 | locus YML032C, strain rad52, hits give low values 1.01 | locus YML120C, strain ndi1, hits give low values 0.992 | locus YML124C, strain tub3, hits give low values 1 | locus YMR058W, strain fet3, hits give low values 0.986 | locus YMR078C, strain ctf18, hits give low values 1.01 | locus YMR125W, strain sto1, hits give low values 0.999 | locus YMR129W, hits give low values 0.987 | locus YMR205C, strain PFK2, hits give low values 0.991 | locus YMR223W, strain ubp8, hits give low values 0.998 | locus YMR231W, strain pep5, hits give low values 0.95 | locus YMR307W, strain GAS1, hits give low values 0.941 | locus YNL067W, strain RPL9B, hits give low values 0.997 | locus YNL071W, strain lat1, hits give low values 0.99 | locus YNL183C, strain NPR1, hits give low values 0.963 | locus YNL209W, strain ssb2, hits give low values 0.998 | locus YNL233W, strain BNI4, hits give low values 1.03 | locus YNL248C, strain rpa49, hits give low values 0.973 | locus YNL250W, strain rad50, hits give low values 0.983 | locus YNL271C, strain bni1, hits give low values 1 | locus YNL298W, strain CLA4, hits give low values 1 | locus YNL307C, strain MCK1, hits give low values 0.993 | locus YNL322C, strain KRE1 (second series), hits give low values 0.978 | locus YNL322C, strain KRE1, hits give low values 1.01 | locus YNR049C, strain mso1, hits give low values 0.976 | locus YNR052C, strain pop2, hits give low values 0.996 | locus YOL012C, strain htz1 0.75 | locus YOL147C, strain pex11, hits give low values 1.01 | locus YOR001W, strain rrp6, hits give low values 0.97 | locus YOR061W, strain CKA2, hits give low values 1 | locus YOR069W, strain VPS5, hits give low values 1 | locus YOR070C, strain gyp1, hits give low values 0.975 | locus YOR080W, strain dia2, hits give low values 0.971 | locus YOR083W, strain WHI5, hits give low values 1.01 | locus YOR106W, strain vam3, hits give low values 0.994 | locus YOR136W, strain idh2, hits give low values 0.997 | locus YOR144C, strain elg1, hits give low values 1.02 | locus YOR184W, strain ser1, hits give low values 1.01 | locus YOR231W, strain MKK1, hits give low values 0.986 | locus YOR265W, strain rbl2, hits give low values 0.981 | locus YOR270C, strain vph1, hits give low values 0.922 | locus YOR290C, strain snf2, hits give low values 0.994 | locus YOR316C, strain cot1, hits give low values 1 | locus YPL051W, strain arl3, hits give low values 0.986 | locus YPL078C, strain atp4, hits give low values 0.994 | locus YPL106C, strain sse1, hits give low values 0.989 | locus YPL240C, strain hsp82, hits give low values 0.981 | locus YPL256C, strain CLN2, hits give low values 0.984 | locus YPR119W, strain clb2, hits give low values 0.996 | locus YPR141C, strain kar3, hits give low values 1.01 | locus YPR163C, strain tif3, hits give low values 0.999 | locus YPR167C, strain met16, hits give low values 0.998 | strain wtn01, hits give low values 1
active: locus YKL085W, strain MDH1 (second series), hits give low values 1.13 [resistant] | locus YKL085W, strain MDH1, hits give low values 1.13 [resistant]
